According to PubChem BioAssay AID493027 (The Scripps Research Institute Molecular Screening Center, 2011):
Several values for one entry are separate records, joined by “and”; a condition that tells them apart may be missing. Equal values may be shown once. Out of some 2,000 compounds screened, about 45 (2%) were called active.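 How the source made its calls: active means inhibition above the screen-wide mean inhibition plus 3 SD (cut at about 44% in these data); inactive means the rest.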 The sample as a whole holds a higher share of actives than the screen did.

These compounds were tested against Perilipin-1 (Homo sapiens) + 1-acylglycerol-3-phosphate O-acyltransferase ABHD5 (Homo sapiens) (UniProt O60240+Q8WTS1) (assay: ABHD5-PLIN1 interaction inhibitors, pilot screen, cell lysate, split luciferase complementation, luminescence, NIH validation set (AID 493027;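 further: 0% = DMSO wells with the 100% control not disclosed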)). Conditions: split G. princeps luciferase complementation, 4 h, at 7.9 µM, stronger effect = higher value.
Sequence of Perilipin-1 (Homo sapiens) + 1-acylglycerol-3-phosphate O-acyltransferase ABHD5 (Homo sapiens) (O60240 whole entry, looked up): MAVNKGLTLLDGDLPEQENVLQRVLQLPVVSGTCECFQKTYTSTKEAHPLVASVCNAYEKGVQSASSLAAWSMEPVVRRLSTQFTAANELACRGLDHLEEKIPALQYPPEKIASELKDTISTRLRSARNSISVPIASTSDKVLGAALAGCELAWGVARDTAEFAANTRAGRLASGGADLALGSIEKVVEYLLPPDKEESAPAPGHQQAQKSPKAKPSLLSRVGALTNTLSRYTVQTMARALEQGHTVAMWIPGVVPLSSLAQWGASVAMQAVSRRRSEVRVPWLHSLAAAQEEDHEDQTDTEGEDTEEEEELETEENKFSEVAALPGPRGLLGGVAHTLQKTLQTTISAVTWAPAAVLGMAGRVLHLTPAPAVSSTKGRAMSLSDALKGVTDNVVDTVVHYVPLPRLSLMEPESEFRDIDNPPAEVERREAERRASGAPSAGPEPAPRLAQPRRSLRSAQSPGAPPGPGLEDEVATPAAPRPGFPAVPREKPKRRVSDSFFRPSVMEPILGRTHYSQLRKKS
Sequence of Perilipin-1 (Homo sapiens) + 1-acylglycerol-3-phosphate O-acyltransferase ABHD5 (Homo sapiens) (Q8WTS1 whole entry, looked up): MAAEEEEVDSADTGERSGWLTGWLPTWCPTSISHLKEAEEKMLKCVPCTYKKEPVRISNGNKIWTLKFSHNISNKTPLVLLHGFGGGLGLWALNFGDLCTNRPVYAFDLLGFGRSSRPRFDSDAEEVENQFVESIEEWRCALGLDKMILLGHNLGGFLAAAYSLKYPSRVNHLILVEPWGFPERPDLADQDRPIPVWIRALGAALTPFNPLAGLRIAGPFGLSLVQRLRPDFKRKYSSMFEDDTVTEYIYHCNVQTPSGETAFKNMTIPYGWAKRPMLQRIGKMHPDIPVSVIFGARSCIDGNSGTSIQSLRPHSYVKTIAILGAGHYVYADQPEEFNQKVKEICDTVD
With CCOc1ccc(N2C(=O)NC(=O)/C(=C\c3cc(OC)c(OC)cc3[N+](=O)[O-])C2=O)cc1 the inhibition was 63.9% (active). With CC[C@@H]1C(=O)OC[C@@H]1Cc1cncn1C the inhibition was -9.03% (inactive) and -8.34% (inactive). For CCOC(=O)c1cncn1C(C)c1ccccc1 (stereo not given), the inhibition was 1.91% (inactive). O=C1CCCC2=C1C(c1cccnc1)Nc1ccccc1N2 (stereo not given) was tested, and the inhibition was -3.96% (inactive). For C#CCN(C)C(C)Cc1ccccc1 (stereo not given), the inhibition was -10.3% (inactive). For Cc1cc2c(C(C)C)c(O)c(O)c(C=O)c2c(O)c1-c1c(C)cc2c(C(C)C)c(O)c(O)c(C=O)c2c1O, the inhibition was 50.9% (active). For COc1cc(/C=C2\C(=O)NC(=O)N(c3ccccc3)C2=O)c([N+](=O)[O-])cc1OC, the inhibition was 58.1% (active). For O=c1c2ccccc2nc(/C=C/c2ccc3c(c2)OCO3)n1-c1ccccc1, the inhibition was 1.81% (inactive). With O=C1C(=O)c2ccccc2-c2ccccc21 the inhibition was 29.2% (inactive). For COP(=S)(OC)SCN1C(=O)c2ccccc2C1=O, the inhibition was 83.3% (active). With Cc1nc2ccccc2c(=O)n1-c1ccc(C(=O)O)cc1 the inhibition was 5.87% (inactive). With CC(C)C[C@H]1C(=O)N2CCCC2[C@]2(O)O[C@](NC(=O)[C@@H]3C=C4c5cccc6[nH]cc(c56)CC4N(C)C3)(C(C)C)C(=O)N12 (stereo not given in full) the inhibition was 22.5% (inactive). For CC(C)NC(C)C(=O)c1ccc2ccccc2c1 (stereo not given), the inhibition was -0.73% (inactive). In the case of O=c1c2ccccc2[se]n1-c1ccccc1, the inhibition is reported as 90.3% (active). CCn1c(O)c(C(=O)CC2NCCc3ccccc32)c(=O)n(CC)c1=S (stereo not given) was tested, and the inhibition was -1.08% (inactive). For [N-]=[N+]=CC(=O)OC[C@H](N)C(=O)O, the inhibition was 0.75% (inactive). For Cc1ccc(-n2c(C)cc(/C=C3/C(=O)NC(=O)N(C)C3=O)c2C)cc1, the inhibition was 38.2% (inactive). In the case of O=C1C=Cc2ccccc2C1=O, the inhibition is reported as 25.2% (inactive). For O=c1[nH]c(=S)n(-c2ccccc2)c(O)c1/C=N/N1CCCCC1c1cccnc1 (stereo not given), the inhibition was -7.25% (inactive). In the case of C[N+]1(C)[C@@H]2CC(OC(=O)[C@H](CO)c3ccccc3)C[C@H]1[C@@H]1O[C@@H]12 (stereo not given in full), the inhibition is reported as -5.12% (inactive) and 3.91% (inactive). For CC12CN3CC(C)(CN(C1)C3c1cccs1)C2=O (stereo not given), the inhibition was -10.9% (inactive). With Cc1c2ccncc2c(C)c2c1[nH]c1ccccc12 the inhibition was -2.7% (inactive). NNC(=O)c1ccc(Cl)cc1 was tested, and the inhibition was 1.77% (inactive). Cc1ccc(/C=C2/C(=O)NC(=O)N(C)C2=O)cc1 was tested, and the inhibition was -3.1% (inactive). With Clc1ccc(C2NCCc3[nH]cnc32)cc1 (stereo not given) the inhibition was 1.77% (inactive).
